Screening results deposited in PubChem by several laboratories.
Gli-Sufu antag: Gli-Sufu pathway antagonism; 340,000 tested, 0.74% active; AID 588413; Sufu-KO-LIGHT fibroblasts, Gli luciferase reporter luminescence; inhibition, % at 5 µM;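 active = inhibition above about 55%, limit read from the data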
Beta cell apopt: blocks beta cell apoptosis. INS-1E cytokine-induced death, ATP luminescence, 48 h; percent of positive-control rescue, neutral wells zero. protection from apoptosis, % (no concentration beside the values). 300,000 tested, 0.8% active. AID 435005;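 active = Every replicate reaches about 75%, or at least half do and their mean reaches it too, limit read from the data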;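 also: higher means more ATP so stronger rescue from cytokine killing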
CSC inhib: blocks cancer stem cells; 300,000 tested, 1.1% active; cancer stem cell-like cells viability, luminescence; AID 2717; inhibition, % at 7.5 µM; in the data active = inhibition above about 75%; tested in HMLE shEcad cells
Mdm2-MdmX inh: human Mdm2/MdmX binding inhibition | O15151+Q00987 | SaOS-2 split-luciferase Mdm2/MdmX complementation, luminescence | inhibition, % at 8 µM | AID 485346 | 330,000 tested, 3% active;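 active = inhibition of at least 50% at 8 µM in the primary screen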
Target sequence (O15151 whole entry, looked up): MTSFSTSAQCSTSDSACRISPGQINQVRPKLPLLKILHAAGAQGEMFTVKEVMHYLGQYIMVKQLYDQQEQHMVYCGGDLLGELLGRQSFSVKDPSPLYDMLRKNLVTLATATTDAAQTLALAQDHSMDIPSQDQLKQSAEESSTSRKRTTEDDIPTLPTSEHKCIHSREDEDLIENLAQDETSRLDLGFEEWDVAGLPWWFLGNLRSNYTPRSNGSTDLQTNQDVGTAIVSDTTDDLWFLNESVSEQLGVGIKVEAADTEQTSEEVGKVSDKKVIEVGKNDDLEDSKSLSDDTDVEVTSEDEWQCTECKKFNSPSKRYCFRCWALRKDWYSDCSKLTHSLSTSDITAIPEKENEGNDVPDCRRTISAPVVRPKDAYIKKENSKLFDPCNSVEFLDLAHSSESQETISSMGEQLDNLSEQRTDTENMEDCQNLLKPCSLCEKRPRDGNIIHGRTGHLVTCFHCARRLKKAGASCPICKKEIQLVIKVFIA
Target sequence (Q00987 whole entry, looked up): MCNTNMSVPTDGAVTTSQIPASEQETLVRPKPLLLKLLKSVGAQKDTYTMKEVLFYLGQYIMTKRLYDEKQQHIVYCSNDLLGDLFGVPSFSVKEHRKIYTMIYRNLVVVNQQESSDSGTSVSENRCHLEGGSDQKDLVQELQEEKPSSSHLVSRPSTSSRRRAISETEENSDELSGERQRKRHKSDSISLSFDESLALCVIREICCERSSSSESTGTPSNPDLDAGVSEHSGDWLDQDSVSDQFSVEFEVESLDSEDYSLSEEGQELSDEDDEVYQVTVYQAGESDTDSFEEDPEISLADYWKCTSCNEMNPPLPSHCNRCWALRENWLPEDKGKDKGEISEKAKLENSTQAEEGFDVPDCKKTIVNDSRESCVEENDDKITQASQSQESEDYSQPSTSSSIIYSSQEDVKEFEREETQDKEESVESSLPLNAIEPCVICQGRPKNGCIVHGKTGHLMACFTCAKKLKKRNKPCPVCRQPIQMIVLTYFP
GRIN3A LBD mod: NR3A (human) ligand-binding domain modulation; NR3A LBD differential scanning fluorimetry, Tm shift; 0% = protein alone, 100% = glycine-bound protein; Tm shift relative to glycine control, % at 25 µM; 340,000 tested, 2.5% active; AID 1259313;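 active = melting temperature shift of at least 10% of the positive control shift, at one fixed dose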
MPTP inh: inhibitors of mitochondrial permeability transition pore | inhibition, % at 10 µM | 360,000 tested, 1.4% active | isolated mouse mitochondria, Ca2+ swelling absorbance, 30 min | AID 602449;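 active = inhibition of 50% or more, scaled per plate between neutral and stimulator controls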
Hits are given with their value; - = inactive; . = not tested or not shown. Shown are actives, neighbours in structure and some others; about 6.6% of the full set was active somewhere.

SMILES	Gli-Sufu antag	Beta cell apopt	CSC inhib	Mdm2-MdmX inh	GRIN3A LBD mod	MPTP inh
Nc1nc(Nc2ccccc2F)nc(N2CCOCC2)c1[N+](=O)[O-]	-	-	-	-	15	-
C[N+](C)(CCOc1ccccc1)Cc1ccccc1	-	.	.	.	-	-
O=C(CSc1nc2ccccc2[nH]1)Nc1ccc(F)c(F)c1	-	-	-	-	-	-
O=C1CSC(=S)N1c1cccnc1	-	-	-	-	-	-
O=C(Nc1cccnc1)Nc1cccc(F)c1	-	-	-	-	-	-
COC(=O)NC(NC(=S)Nc1cccc(C)c1)C(Cl)(Cl)Cl (stereo unspecified)	-	-	.	-	-	-
CN(Cc1ccccc1)C(c1ccnc2ccccc12)c1nnnn1-c1ccc2c(c1)OCCO2 (stereo unspecified)	.	.	.	.	.	-
COc1ccc(OC)c2c1sc(=NC(=O)c1ccco1)n2C	-	-	-	-	16.1	-
COc1ccc(SCCCn2c(=O)c3c(ncn3C)n(C)c2=O)cc1	-	-	-	-	-	-
COc1ccc(-c2oc3ccccc3c2C(=O)OCc2ccccc2OC)cc1	-	-	-	-	17	-
CCc1ccc(NC(=O)NNC(=O)c2cc3ccccc3cc2O)cc1	-	-	-	-	10.3	-
Oc1ccc(CN2CCN(Cc3ccccc3)CC2)c2cccnc12	-	-	-	-	-	-
COc1ccccc1NC(=S)NC1CCCCCCCCCCC1	-	77	-	-	-	-
O=C(N/N=C/c1c[nH]c2ccccc12)C1CC1(c1ccccc1)c1ccccc1 (stereo unspecified)	-	-	78.6	-	13.0	-
Cc1ccc(N(CC(=O)Nc2cc(C)cc(C)c2)S(=O)(=O)c2c(C)noc2C)cc1	68	102	-	-	-	-
NC(=O)c1ccccc1NC(=O)Nc1cccc(Cl)c1	-	-	.	-	28	-
COC(=O)c1ccc(NC(=S)NC(=O)C2CCC2)cc1	-	-	-	-	-	-
CC/C(=C/c1ccccc1)c1cccc2[nH]c3c(OC)cccc3c12	-	-	131.0	.	-	-
O=c1cc(-c2ccccc2)c2ccc(O)cc2o1	-	.	-	-	11	-
CC(=O)OC[C@@H]1CN(Cc2ccccc2)C[C@H](n2cnc3c(NC4CCC4)ncnc32)O1	.	.	.	.	.	-
CN(C(=O)c1ccc(NC(=O)Cc2cccc(NC(=O)C3CCN(C(=O)CCc4ccccc4)CC3)c2)cc1)C1CCCC1	-	-	-	-	-	-
Cc1ccc(-c2csc(NC(=O)CSc3nc4ccccc4c(=O)n3CCCN(C)C)n2)cc1	-	-	-	-	-	-
COc1ccc(OC)c(NC(=O)c2nnn(Cc3ccccc3C)c2N)c1	-	-	106	-	-	-
COc1ccc(NC(=O)NNC(=O)COc2ccc3ccccc3c2)cc1OC	-	-	-	-	16	-
Cc1ccc(NS(=O)(=O)c2ccc(N3CCN(c4ccc(O)cc4)CC3)c([N+](=O)[O-])c2)c(C)c1	-	-	83	-	17	-
SMILES	Gli-Sufu antag	Beta cell apopt	CSC inhib	Mdm2-MdmX inh	GRIN3A LBD mod	MPTP inh
COCCn1c(=NC(=O)c2sc3ccccc3c2Cl)sc2cc(S(N)(=O)=O)ccc21	-	-	-	-	23.1	-
CC(=O)c1ccc2c(c1)Nc1ccccc1S2	-	-	-	-	-	-
O=C(Oc1c(CN2CCOCC2)cc(Cl)c2cccnc12)c1ccccc1F	-	-	-	-	-	-
CC1Oc2ccccc2C=C1/C=N\NC(=O)c1cccnc1 (stereo unspecified)	-	-	-	-	-	-
COc1ccc(C(=O)NCC2(c3ccccc3)CCCC2)c(OC)c1	-	-	83	-	-	-
CCN(CC)S(=O)(=O)c1cccc(NC2=NCCCCC2)c1	-	-	-	-	-	-
Cc1ccc(-c2nnc3n2N=C(c2ccc(Br)cc2)CS3)cc1	-	-	-	-	-	-
CCOc1ccc(-c2nc3n(c(=O)c2C#N)CCS3)cc1	-	-	-	-	-	-
O=[N+]([O-])c1ccc(Sc2cccc[n+]2[O-])c2nonc12	86	.	.	.	-	-
COc1ccc(Nc2oc(COc3ccccc3F)nc2C#N)cc1	-	-	-	-	-	-
